The structures appear in SMILES notation. Records with an inconclusive call do not appear. Active and inactive are the calls of the source. Rule for the calls, unless noted: active = hit-call score of the fitted dose curve at least 0.9, where 1 is the maximum; inconclusive = response in the unintended direction; inactive = score below 0.9.

The target of assay [1] is human RAR-related Orphan Receptor gamma (RORg), RORC (gene 6097) (UniProt P51449). Description: ATG_RORg_TRANS: Attagene TRANS-FACTORIAL HepG2 Assay for human RAR-related Orphan Receptor gamma (RORg) (AID 2283011).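 For AC50: potency for induction of reporter transcripts above DMSO so activators.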 The procedure, abridged:
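Chimeric RORg-Gal4 transactivation in transfected HepG2; 24 h exposure; RT-PCR/capillary electrophoresis readout of reporter mRNA, DMSO baseline.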

The target of assay [2] is Retinoic acid receptor RXR-alpha (Homo sapiens) (UniProt P19793). The assay can be described thus: ATG_RXRa_TRANS: Attagene TRANS-FACTORIAL HepG2 Assay for human Retinoid X Receptor alpha (RXRa) (AID 2283012). In short, it runs like this: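 HepG2 cells transiently transfected with multiplexed GAL4-UAS reporter units and chimeric NR-GAL4 fusions, dosed 24 h. Reporter mRNA measured by RT-PCR, FAM labelling, HpaI digestion and capillary electrophoresis; gain-of-signal fitted relative to DMSO baseline.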
Chain of Retinoic acid receptor RXR-alpha (Homo sapiens) (P19793 whole entry, looked up, the tested form may be a part): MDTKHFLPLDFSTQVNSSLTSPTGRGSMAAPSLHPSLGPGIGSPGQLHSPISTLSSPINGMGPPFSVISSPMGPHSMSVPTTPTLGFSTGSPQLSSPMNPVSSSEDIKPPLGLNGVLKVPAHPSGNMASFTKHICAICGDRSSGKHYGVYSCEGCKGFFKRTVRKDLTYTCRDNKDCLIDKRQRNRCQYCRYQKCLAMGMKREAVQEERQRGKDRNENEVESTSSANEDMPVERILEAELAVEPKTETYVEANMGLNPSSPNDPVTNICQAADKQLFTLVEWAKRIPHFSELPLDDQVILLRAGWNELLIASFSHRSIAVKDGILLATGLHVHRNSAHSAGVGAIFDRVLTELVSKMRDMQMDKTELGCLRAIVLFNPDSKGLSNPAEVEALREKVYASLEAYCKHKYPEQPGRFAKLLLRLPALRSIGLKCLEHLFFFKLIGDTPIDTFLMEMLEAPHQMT

In assay [3] the target is human Retinoid X Receptor beta (RXRb), RXRB (gene 6257) (UniProt P28702). The assay can be described thus: ATG_RXRb_TRANS: Attagene TRANS-FACTORIAL HepG2 Assay for human Retinoid X Receptor beta (RXRb) (AID 2283013). The procedure, abridged:
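HepG2 cells transiently transfected with multiplexed reporter units driven by GAL4-UAS and exogenous chimeric NR-Gal4 proteins; treated 24 h. Reporter mRNA measured by RT-PCR, 6-FAM labelling and capillary electrophoresis; gain-of-signal fitted versus DMSO baseline.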

Read-out in assay [4]: Interleukin-8 (IL8), CXCL8 (gene 3576)
Description: BSK_3C_IL8: BioMAP Diversity Plus: 3C Assay for Interleukin-8 (IL8) Biomarker Activity (AID 2283020; active = hit-call score of the fitted dose curve at least 0.9, where 1 is the maximum; inactive = score below 0.9). Particulars: primary human endothelial cells (HUVEC); actives raise or lower the signal. In short, it runs like this:
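Primary human umbilical vein endothelial cells (3C system) were exposed to test chemical for 24 h, then IL-8 was quantified by ELISA. Responses were fitted bidirectionally against DMSO vehicle as baseline.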

For assay [5], the target named is human Thyroid Receptor alpha (THRa1), THRA (gene 7067) (UniProt P10827). The assay can be described thus: ATG_THRa1_TRANS: Attagene TRANS-FACTORIAL HepG2 Assay for human Thyroid Receptor alpha (THRa1) (AID 2283014). In short, it runs like this: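 Measured here is mRNA from a GAL4-UAS reporter in transfected HepG2 cells carrying a Gal4-fused receptor, 24 h post-dose. DMSO served as negative control and baseline.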
Chain of human Thyroid Receptor alpha (THRa1), THRA (gene 7067) (P10827 whole entry, looked up, the tested form may be a part): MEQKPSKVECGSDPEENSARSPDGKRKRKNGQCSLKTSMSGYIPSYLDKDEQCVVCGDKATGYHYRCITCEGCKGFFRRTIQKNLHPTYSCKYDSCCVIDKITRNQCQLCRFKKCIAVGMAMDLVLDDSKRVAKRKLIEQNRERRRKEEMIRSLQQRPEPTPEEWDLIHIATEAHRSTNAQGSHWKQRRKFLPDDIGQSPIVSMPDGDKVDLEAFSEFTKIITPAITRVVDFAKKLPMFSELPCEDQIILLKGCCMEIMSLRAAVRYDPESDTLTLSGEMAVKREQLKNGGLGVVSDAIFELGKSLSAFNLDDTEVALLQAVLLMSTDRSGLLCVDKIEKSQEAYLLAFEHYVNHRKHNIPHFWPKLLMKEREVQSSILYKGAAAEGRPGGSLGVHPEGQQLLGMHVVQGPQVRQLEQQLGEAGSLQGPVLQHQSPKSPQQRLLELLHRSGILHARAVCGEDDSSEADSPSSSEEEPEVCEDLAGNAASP

Read-out in assay [6]: E-selectin (Homo sapiens) (UniProt P16581)
Description: BSK_3C_Eselectin: BioMAP Diversity Plus: 3C Assay for Eselectin Biomarker Activity (AID 2283015; active = hit-call score of the fitted dose curve at least 0.9, where 1 is the maximum; inactive = score below 0.9;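 note: cell surface E-selectin protein quantified by ELISA 24 h after dosing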). Particulars: primary human endothelial cells (HUVEC); actives raise or lower the signal. In short, it runs like this: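 Endpoint derived by bidirectional fitting against DMSO vehicle; signal is ELISA-detected E-selectin from primary HUVEC at 24 h post-dosing, with parallel SRB staining (0.1% SRB, 560 nm) flagging cytotoxicity.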

Read-out in assay [7]: Interleukin-1 alpha (IL1a), IL1A (gene 3552)
Description: BSK_BE3C_IL1a: BioMAP Diversity Plus: BE3C Assay for Interleukin-1 alpha (IL1a) Biomarker Activity (AID 2283016; active = hit-call score of the fitted dose curve at least 0.9, where 1 is the maximum; inactive = score below 0.9). Particulars: primary human bronchial epithelial cells; actives raise or lower the signal. In short, it runs like this: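 Human primary bronchial epithelial cells (BE3C system) were dosed with compound and IL-1a measured by ELISA 24 h later. Activity was fitted bidirectionally against DMSO baseline; cytotoxicity was tracked in parallel cultures by SRB total-protein staining.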

Read-out in assay [8]: Monocyte Chemoattractant Protein-1 (MCP1), CCL2 (gene 6347)
The assay can be described thus: BSK_3C_MCP1: BioMAP Diversity Plus: 3C Assay for Monocyte Chemoattractant Protein-1 (MCP1) Biomarker Activity (AID 2283017; active = hit-call score of the fitted dose curve at least 0.9, where 1 is the maximum; inactive = score below 0.9). Particulars: primary human endothelial cells (HUVEC); actives raise or lower the signal. The procedure, abridged: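 Using human vascular primary endothelium, researchers measured MCP-1 by ELISA 24 h after treatment, with DMSO serving as negative control for bidirectional fitting.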

Read-out in assay [9]: Monocyte Chemoattractant Protein-1 (MCP1), CCL2 (gene 6347)
The assay can be described thus: BSK_4H_MCP1: BioMAP Diversity Plus: 4H Assay for Monocyte Chemoattractant Protein-1 (MCP1) Biomarker Activity (AID 2283018; active = hit-call score of the fitted dose curve at least 0.9, where 1 is the maximum; inactive = score below 0.9). Particulars: primary human endothelial cells (HUVEC); actives raise or lower the signal. The procedure, abridged: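 Human umbilical vein endothelial cells (4H system) dosed with chemical; MCP-1 measured by ELISA 24 h after dosing. Bidirectional curve fitting against DMSO negative control as baseline; parallel SRB total-protein staining tracks overt cytotoxicity.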

Read-out in assay [10]: Human Leukocyte Antigen - DR isotype (HLADR), HLA-DRA (gene 3122)
The assay can be described thus: BSK_3C_HLADR: BioMAP Diversity Plus: 3C Assay for Human Leukocyte Antigen - DR isotype (HLADR) Biomarker Activity (AID 2283019; active = hit-call score of the fitted dose curve at least 0.9, where 1 is the maximum; inactive = score below 0.9;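 note: ELISA of cell-surface HLA-DR on HUVEC 24 h after dosing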). As to conditions: primary human endothelial cells (HUVEC); actives raise or lower the signal. The procedure, abridged:
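Compound added to primary HUVEC cultures, 24 h incubation, then HLA-DR determined by ELISA; endpoint derived by bidirectional fitting relative to DMSO negative control.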

Chain of human Retinoid X Receptor beta (RXRb), RXRB (gene 6257) (P28702 whole entry, looked up, the tested form may be a part): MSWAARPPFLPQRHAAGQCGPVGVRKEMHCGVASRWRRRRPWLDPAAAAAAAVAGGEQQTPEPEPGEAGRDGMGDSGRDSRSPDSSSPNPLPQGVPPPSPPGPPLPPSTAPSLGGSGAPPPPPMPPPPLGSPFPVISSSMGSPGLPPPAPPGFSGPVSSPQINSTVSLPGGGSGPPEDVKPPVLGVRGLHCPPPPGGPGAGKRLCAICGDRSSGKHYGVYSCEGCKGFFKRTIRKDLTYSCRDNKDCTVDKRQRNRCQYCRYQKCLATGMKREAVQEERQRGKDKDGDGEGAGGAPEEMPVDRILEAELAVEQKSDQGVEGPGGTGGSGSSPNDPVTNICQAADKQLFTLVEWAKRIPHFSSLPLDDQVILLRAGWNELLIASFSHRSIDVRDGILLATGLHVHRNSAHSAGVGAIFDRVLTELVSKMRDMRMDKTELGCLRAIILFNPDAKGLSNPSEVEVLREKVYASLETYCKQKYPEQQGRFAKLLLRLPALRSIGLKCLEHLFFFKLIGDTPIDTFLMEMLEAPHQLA
Chain of human RAR-related Orphan Receptor gamma (RORg), RORC (gene 6097) (P51449 whole entry, looked up, the tested form may be a part): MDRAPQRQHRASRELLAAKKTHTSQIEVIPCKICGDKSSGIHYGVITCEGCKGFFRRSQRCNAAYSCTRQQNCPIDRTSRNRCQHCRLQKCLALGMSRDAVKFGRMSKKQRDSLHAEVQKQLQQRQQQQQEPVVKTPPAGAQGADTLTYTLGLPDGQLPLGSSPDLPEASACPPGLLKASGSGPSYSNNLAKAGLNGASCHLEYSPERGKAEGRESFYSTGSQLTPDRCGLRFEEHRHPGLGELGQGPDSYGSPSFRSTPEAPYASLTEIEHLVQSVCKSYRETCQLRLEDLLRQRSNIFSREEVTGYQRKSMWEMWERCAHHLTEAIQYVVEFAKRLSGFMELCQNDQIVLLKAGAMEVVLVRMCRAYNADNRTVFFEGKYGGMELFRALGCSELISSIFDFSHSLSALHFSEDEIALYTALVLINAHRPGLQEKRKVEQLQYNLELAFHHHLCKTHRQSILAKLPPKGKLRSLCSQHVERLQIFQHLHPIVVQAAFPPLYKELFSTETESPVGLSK
Chain of E-selectin (Homo sapiens) (P16581 whole entry, looked up): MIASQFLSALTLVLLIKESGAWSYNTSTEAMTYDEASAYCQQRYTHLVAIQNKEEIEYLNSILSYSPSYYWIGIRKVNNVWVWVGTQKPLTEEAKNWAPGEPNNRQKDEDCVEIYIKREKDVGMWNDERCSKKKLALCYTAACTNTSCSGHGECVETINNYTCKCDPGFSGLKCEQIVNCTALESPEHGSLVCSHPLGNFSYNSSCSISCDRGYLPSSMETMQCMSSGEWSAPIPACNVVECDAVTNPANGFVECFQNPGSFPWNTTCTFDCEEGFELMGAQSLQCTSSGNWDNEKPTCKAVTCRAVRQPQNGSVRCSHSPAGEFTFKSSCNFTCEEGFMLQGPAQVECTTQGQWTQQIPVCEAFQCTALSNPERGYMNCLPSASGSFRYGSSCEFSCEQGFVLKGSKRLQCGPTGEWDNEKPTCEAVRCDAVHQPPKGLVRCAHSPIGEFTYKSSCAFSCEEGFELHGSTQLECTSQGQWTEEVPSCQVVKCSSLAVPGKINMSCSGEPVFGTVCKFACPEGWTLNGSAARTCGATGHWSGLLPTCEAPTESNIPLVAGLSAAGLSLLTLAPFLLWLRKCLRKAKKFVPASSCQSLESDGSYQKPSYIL

As to `COC(=O)OC`, the result in assay [1], in [2] and in assay [3] was inactive.
For the compound `C/C=C(\C)C(=O)OCc1ccccc1`, the compound was called inactive in assay [1], in [2] and in [3].
As for `S=C(S)NCCNC(=S)S`, the outcome in [1] and in [2] was inactive.
In general, AC50 refers to the concentration at which the activity in the assay is half-maximal. In the case of `O=Nc1ccc(Nc2ccccc2)cc1`, the AC50 in [1] is 40.4 µM (active). The call in assay [2] was inactive.
Consider `[Ca+2]`, for which the outcome in assay [1], in assay [2] and in assay [3] was inactive.
As to `NC(=O)c1ccccc1Cl`, the outcome in assay [1], in assay [2] and in [3] was inactive.
On to `CCCC(=O)c1cc(O)c(O)cc1O`, for which the compound was called inactive in [1].
Same read-out and setting: then `CC1(C)OC[C@@H]2O[C@@]3(C(=O)O)OC(C)(C)O[C@H]3[C@@H]2O1`, with “inactive”; and `COc1cccc(OC)c1`, with “inactive”.
On to `COc1ccc(Cl)cc1C`, for which the compound was called inactive in [1] and in assay [2].
Regarding `CC(C)=CCO`, the call in [1] and in assay [2] was inactive.
Consider `N#Cc1nc(Cl)c(Cl)c(Cl)c1Cl`, for which the AC50 in assay [1] was 2.56 µM (active). Further, the call in assay [2] was inactive.
For the compound `CC(C)CCCCCCCOC(=O)c1ccc(C(=O)OCCCCCCCC(C)C)c(C(=O)OCCCCCCCC(C)C)c1`, the result in [1] was inactive.
For the compound `O=C1CCCCCCCCCCCCCCO1`, the AC50 in [4] was 33.6 µM (active).
For the compound `Cc1c(N(C)C)c(=O)n(-c2ccccc2)n1C`, the call in [1], in [2] and in assay [5] was inactive.
For the compound `Cc1ccc2sc3cccc(C)c3c2c1`, the call in assay [1], in assay [3] and in assay [5] was inactive.
`CCCCCCCCCCCCN`: the outcome in assay [1] and in [3] was inactive.
`Cc1ccc(C(=O)O)o1`: the compound was called inactive in assay [1], in assay [3] and in assay [5].
Turning to `O=C(O)c1cccc([N+](=O)[O-])c1`, the compound was called inactive in assay [1], in [2] and in [5].
Take `CCC(C)CCCC(C)(C)O` (stereo not drawn): the result in [1], in [3] and in assay [5] was inactive.
Consider `CCC(=O)OCc1ccccc1`, for which the compound was classed as inactive in assay [1], in assay [2], in assay [6], in [7], in assay [8] and in [9]. Also, in assay [10], the outcome was inactive.
As to `Sc1nc(S)nc(S)n1`, the result in [1] and in assay [3] was inactive.

These data come from PubChem BioAssay (EPA / NIEHS).
